According to ChEMBL document CHEMBL3988442, “University of Dundee, Small-Polar-MMV Screening Library” (2021):
The whole screen tested about 48,000 compounds, of which about 13,000 (27%) showed an effect of 50% or more. The list shows a part of the results.

Each compound was assayed on Wolbachia pipientis (assay: Anti-Wolbachia Cell-Based Screen). Details: 5 µM.
Type: functional
Set-up: scale not given: in the data most compounds retested in dose-response had high values

Going from COc1ccc2cc(CN(C)CCc3cn[nH]c3)c(=O)[nH]c2c1 to COc1ccccc1C(=O)N1CCN(C(=O)CCCc2cn[nH]c2)CC1, the “Percent Effect” value rises from -3.299% to 9.231%.

First: Cc1ccccc1C(=O)NC1CCN(Cc2ncc(C(C)(C)C)o2)CC1
Second: Cc1ccc(C(=O)NC2CCN(S(C)(=O)=O)CC2)c(=O)[nH]1
The “Percent Effect” value of the first is lower: 19.24% for the first, 87.03% for the second.

Compared with Cc1nc(C(C)(C)NC(=O)Nc2ccncc2)no1, COCc1nc2cc(NCc3scnc3C)ccc2o1 is higher in “Percent Effect” value: -5.529% for the first, 5.426% for the second.

Going from CS(=O)(=O)NCC1CCCN(C(=O)c2ccc3c(c2)CCCC3)C1 (stereo not given) to CS(=O)(=O)NCC1CCCN(C(=O)Nc2ccccc2N2CCCC2)C1 (stereo not given), the “Percent Effect” value rises from 4.156% to 96.01%.

Compared with CS(=O)(=O)NCC1CCCN(C(=O)COc2ccc(F)cc2)C1 (stereo not given), CS(=O)(=O)NCC1CCCN(C(=O)COCc2ccccc2)C1 (stereo not given) is lower in “Percent Effect” value: -1.733% for the first, -4.256% for the second.

First: CS(=O)(=O)NCC1CCCN(C(=O)Nc2ccccc2F)C1 (stereo not given)
Second: CS(=O)(=O)NCC1CCCN(C(=O)Nc2cccc3ccccc23)C1 (stereo not given)
The “Percent Effect” value of the first is higher: 119.4% for the first, 98.14% for the second.

First: O=C(Nc1cccc2ccccc12)N1CCC(N2CCSCC2)CC1
Second: O=C(CN1CCCC1)N1CCCC(CNS(=O)(=O)Cc2ccccc2)C1 (stereo not given)
The “Percent Effect” value of the first is lower: -0.7759% for the first, 16.47% for the second.

Going from CC(C)S(=O)(=O)NCC1CCCN(C(=O)c2ccc(F)cc2)C1 (stereo not given) to Cc1ccc(C(=O)NC2CCCN(S(C)(=O)=O)C2)c(=O)[nH]1 (stereo not given), the “Percent Effect” value rises from -11.51% to 107.3%.

Going from CNS(=O)(=O)CCCN1CCCC1c1noc(C2CC2)n1 (stereo not given) to Cc1noc(-c2ccc(N3CCCC(C(N)=O)C3)nc2)n1 (stereo not given), the “Percent Effect” value falls from -1.215% to -1.352%.

Going from O=C(Nc1ccc(-c2csnn2)cc1)N1CCCC1 to Cc1ccc(NC(=O)N2CCCN(C(N)=O)CC2)s1, the “Percent Effect” value rises from -14.17% to -6.622%.

First: CN(C)Cc1csc(-c2nccn2CCc2cccnc2)c1
Second: COc1cc(N2CCC3(CCN(Cc4cccnc4)C3=O)C2)ncn1 (stereo not given)
The “Percent Effect” value of the first is lower: -6.294% for the first, 116% for the second.

Compared with CCCC(Cn1cnc(-c2ccccc2)c1-c1cncn1CC)N(C)C (stereo not given), CN(Cc1ccco1)Cc1ccccc1CNC(=O)c1csnn1 is lower in “Percent Effect” value: 8.465% for the first, -8.686% for the second.

Compared with CCCNC(=O)c1cc2c(nc1O)CCC(C)C2 (stereo not given), CC(C)(C)[S+]([O-])CCNC(=O)c1csc(NC2CC2)n1 (stereo not given) is higher in “Percent Effect” value: 4.186% for the first, 7.627% for the second.

First: Cc1ccc(C(=O)NCCCNS(C)(=O)=O)c(=O)[nH]1
Second: Cc1ccc(C(=O)NCCNS(C)(=O)=O)c(=O)[nH]1
The “Percent Effect” value of the first is higher: 10.14% for the first, 2.203% for the second.

Compared with Cc1ccc(C(=O)NCCS(C)(=O)=O)c(=O)[nH]1, Cc1ccc(C(=O)NCCCS(C)(=O)=O)c(=O)[nH]1 is higher in “Percent Effect” value: -10.31% for the first, 0.8619% for the second.

Going from NC(=O)NC(=O)CCN1CCN(CC2CC2)c2ccccc21 to Cn1cccc1C(=O)NCc1cn2c(n1)CN(CC1CCOC1)CC2 (stereo not given), the “Percent Effect” value falls from -1.129% to -25.14%.

Going from OC[C@H]1CN(Cc2c(Cl)cncc2Cl)C[C@H]1CN1CCOCC1 to Cn1cc(-c2ncc3c(c2C(=O)O)CCN(CC2CCOC2)C3)cn1 (stereo not given), the “Percent Effect” value rises from 11.24% to 111.7%.

Compared with Cn1cc(-c2ncc3c(c2C(=O)O)CCN(CC2CC2)C3)cn1.O=C(O)C(F)(F)F.O=C(O)C(F)(F)F, CN1CCn2c(-c3cnn(C)c3)cnc2C12CCN(CC1CC1)CC2.O=C(O)C(F)(F)F.O=C(O)C(F)(F)F.O=C(O)C(F)(F)F is lower in “Percent Effect” value: 86.35% for the first, -10.48% for the second.

Going from CN(C)C(C(=O)N1CCN(CCn2cccc2)CC1)c1ccc(F)cc1 (stereo not given) to O=C1O[C@@H]2CN(c3ccccn3)C[C@@H]2N1CCCc1ccc(F)cc1, the “Percent Effect” value rises from -11.45% to 2.286%.

First: COc1cc(N2CCCC3(CCN(c4cncnc4)C3=O)C2)ncn1 (stereo not given)
Second: COc1cccc(CN2CCC3(CCN(c4ncc(C)cn4)C3)C2=O)c1 (stereo not given)
The “Percent Effect” value of the first is lower: -10.96% for the first, -10.16% for the second.

Going from Cc1cnc(N2CCC3(C2)C(=O)N(C)CCN3Cc2cccnc2)nc1.O=C(O)C(F)(F)F.O=C(O)C(F)(F)F (stereo not given) to CN1CCN(Cc2cccnc2)C2(CCN(c3ncc(F)cn3)C2)C1=O.O=C(O)C(F)(F)F.O=C(O)C(F)(F)F (stereo not given), the “Percent Effect” value falls from 1.691% to -9.065%.

Going from O=C1N(Cc2cccc(F)c2)CCC12CCCN(c1ncc(F)cn1)C2 (stereo not given) to O=C(O)C(F)(F)F.O=C1N(Cc2cccnc2)CCC12CCCN(c1ncc(F)cn1)C2 (stereo not given), the “Percent Effect” value rises from 102% to 109.4%.

Going from O=C(O)C(F)(F)F.O=C1N(Cc2ccncc2)CCC12CCCN(c1ncc(F)cn1)C2 (stereo not given) to O=C(O)C(F)(F)F.O=C(O)C(F)(F)F.O=C1N(Cc2cccnc2)CCC12CCCN(c1ncccn1)C2 (stereo not given), the “Percent Effect” value falls from 97.96% to 94.5%.

Compared with O=C(O)C(F)(F)F.O=C([C@H]1CCCO1)N1CCCC2(CCN(Cc3ccncc3)C2=O)C1 (stereo not given in full), O=C1N(Cc2ccc(F)c(F)c2)CCCC12CCN(C1CCCC1)C2 (stereo not given) is lower in “Percent Effect” value: 14.29% for the first, 7.69% for the second.

Going from CN1CCN(Cc2cccnc2)C2(CCN(c3ncccn3)C2)C1=O.O=C(O)C(F)(F)F.O=C(O)C(F)(F)F (stereo not given) to Cc1csc2ncc(-c3ccnc(N4CCCN(C)CC4)n3)c(=O)n12, the “Percent Effect” value rises from -6.592% to 84.49%.

Going from CSCC(C)(O)CNc1ncccc1C(F)(F)F (stereo not given) to COC(=O)CNc1cc(C(=O)NCC(F)(F)F)cc(F)c1C, the “Percent Effect” value falls from 8.156% to 5.099%.

First: O=C(c1ccccn1)N1C[C@@H]2OCC(=O)N(CC3CCCCC3)[C@@H]2C1
Second: Cc1csc2ncc(-c3ccnc(N4CCC[C@H](C(N)=O)C4)n3)c(=O)n12
The “Percent Effect” value of the first is lower: 1.178% for the first, 107.6% for the second.

Going from OC1CCN(Cc2cc3c(cc2Br)OCCO3)CC1 to O=S1(=O)CCC(c2nnc(-c3cnc4onc(C5CCCC5)c4c3)o2)C1 (stereo not given), the “Percent Effect” value falls from 23.9% to -3.167%.

First: Cc1csc2ncc(-c3ccnc(N4CCN(C)CC4)n3)c(=O)n12
Second: Cc1csc2ncc(-c3ccnc(N4CCCC4)n3)c(=O)n12
The “Percent Effect” value of the first is lower: 4.781% for the first, 95.07% for the second.

First: Cc1ccc(-c2ccnc(N3CCC4(CC3)CNC(=O)C4)n2)c(C)n1
Second: Cc1ccc(-c2csc3c(=O)[nH]c(N4CCCC(C(N)=O)C4)nc23)cc1 (stereo not given)
The “Percent Effect” value of the first is lower: -12.24% for the first, 13.87% for the second.
